Rab9 prom act: activators of Rab9 promoter | Huh7 Rab9 promoter-luciferase reporter, luminescence, 24 h | Potency, µM (highest dose often 9.22 µM), without a hit: at the top dose activation, negative = inhibition, usual class: activators | 320,000 compounds, 2.8% hits | AID 485297; note: % of control where 0% means no effect; nearly all actives have a fitted effect of over 60% in size
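Huh7 reporter line, Rab9 promoter upstream of luciferase. Compound exposure 24 h at 37 °C in reduced-serum medium with 10% FBS. Read-out: luminescence.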
FLuc modulator: firefly luciferase modulation, counter-screen for miR-21 project; P08659; purified FLuc, Km substrates, luminescence inhibition; AID 588342; Potency, µM (top dose mostly 57.5 µM), without a hit: at the highest dose activity change, negative = inhibition, hits mostly inhibitors; 360,000 compounds, 6.9% hits;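 note: plate controls were vehicle for no effect and reference inhibitor for full effect; nearly all actives have a fitted effect of over 55% in size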
Target sequence (P08659 whole entry, looked up): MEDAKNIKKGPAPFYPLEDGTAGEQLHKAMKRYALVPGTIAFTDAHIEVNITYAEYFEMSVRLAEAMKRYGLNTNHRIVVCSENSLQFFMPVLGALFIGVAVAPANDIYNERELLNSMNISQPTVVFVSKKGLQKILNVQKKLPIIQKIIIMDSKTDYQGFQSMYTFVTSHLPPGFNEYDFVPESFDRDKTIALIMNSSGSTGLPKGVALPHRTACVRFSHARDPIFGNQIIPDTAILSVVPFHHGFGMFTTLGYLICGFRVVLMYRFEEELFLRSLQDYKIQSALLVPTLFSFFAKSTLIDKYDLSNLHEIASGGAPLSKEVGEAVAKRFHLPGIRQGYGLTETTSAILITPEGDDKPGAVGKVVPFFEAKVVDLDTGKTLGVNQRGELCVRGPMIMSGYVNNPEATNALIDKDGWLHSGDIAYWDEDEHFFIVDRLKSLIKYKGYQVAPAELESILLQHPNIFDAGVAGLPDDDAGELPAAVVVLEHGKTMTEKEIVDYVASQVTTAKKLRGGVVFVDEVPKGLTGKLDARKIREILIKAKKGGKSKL
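Purified P. pyralis luciferase (10nM final) with 10uM D-luciferin and 10uM ATP (Km levels) in 50mM Tris acetate pH 7.5, 10mM Mg acetate, 0.01% Tween-20, 0.05% BSA; qHTS 6-point titration, ~60 µM downward; luminescence read.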
ELG1 genotoxic: induces genotoxicity in HEK293T cells with luciferase-tagged ELG1; HEK293T ELG1-luciferase reporter, luminescence, 16 h; Potency, µM (highest dose often 46 µM), inactives show top-dose activity change, positive = activation, hits mostly activators; 330,000 compounds, 1.3% hits; note: % of control where 0% means no effect; nearly all actives have a fitted effect of over 60% in size
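Reporter readout depends on ELG1 protein level, which increases with genetic stress. After 16 hr compound exposure at 37 °C, luciferase activity was quantified using ONE-Glo.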
SMN2 splice enh: increases expression of the SMN2 splice variant | AID 1458 | HEK293 SMN2-luciferase splicing reporter, luminescence, 30-36 h | Potency, µM (series often up to 46.1 µM), without a hit: at the top dose activity change, positive = activation, actives largely listed as activators | 210,000 compounds, 2.8% hits; note: % of control where 0% means no effect; nearly all actives have a fitted effect of over 55% in size
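qHTS luciferase splicing reporter: luminescence rises when SMN2 exon 7 is included in transfected HEK293 cells. Compound exposure lasted 30-36 h at 37C, with 4.5 mM final sodium butyrate as control, followed by a ONE-Glo read.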
KinaseGlo FLuc: counter-screen: inhibitors of Kinase-Glo firefly luciferase | Kinase-Glo luciferase, ATP luminescence, 8 min | Potency, µM (titrated, usually from 38.3 µM), inactives show at the top dose activity change, negative = inhibition, usual class: inhibitors | 200,000 compounds, 0.28% hits; note: % is set by controls: 0 for no effect and ±100 for the full control effect; nearly all actives have a fitted effect of over 60% in size
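Kinase-Glo luciferase light output from ATP and luciferin was measured with 10 uM ATP, within the enzyme's linear range. Buffer: 50 mM imidazole pH 7.2, 50 mM KCl, 7 mM MgCl2, 0.01% Tween 20, 0.05% BSA; luminescence read after 8 min at ambient temperature.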
NPC1 promoter act: NPC1 promoter activation | Huh7 NPC1 promoter luciferase reporter, 24 h | Potency, µM (titrated, usually from 9.22 µM), for the others: at the highest dose activation, hits mostly activators | 320,000 compounds, 2.4% hits; note: % of control where 0% means no effect; nearly all actives have a fitted effect of over 60% in size
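Readout is luciferase luminescence, reflecting NPC1 promoter activation in stably transfected Huh7 cells after 24 h compound exposure at 37 °C in reduced-serum medium with 10% FBS.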
* = called active by the depositor; ? = inconclusive; . = not tested or not shown; [ ] = remark or other dose. Most compounds without a hit are left out; they make up all but 7.5% or so of the library. Calls come from the whole dose curve; as a rule, active = well fitted curve in the direction sought with a large enough effect; inconclusive = small, poorly fitted or top-dose-only effect, or another doubt; inactive = no such curve, though single readings can be large; an effect the other way counts as inactive or inconclusive. Potency is the fitted concentration of half-maximal effect.

SMILES | Rab9 prom act | FLuc modulator | ELG1 genotoxic | SMN2 splice enh | KinaseGlo FLuc | NPC1 promoter act
Cc1ccc(Cn2ccc(-c3cnc(-c4ccccc4)s3)n2)cc1 | ? | 10.7µM* | ? | -43.1% | 17.2% | ?
COc1ccc(N)c2c1C(=O)c1ccccc1C2=O | ? | 23.9µM* | ? | ? | -17.3% | 23.4%
CC(/C=N/NC(=O)CSc1ccccn1)=C\c1ccc(C(C)C)cc1 | 22.5% | ? | ? | ? | 2.4% | ?
CCOC(=O)c1c(C)n(S(=O)(=O)c2ccc(C)cc2)c2ccc(O)c(C(=O)O)c12 | 1.8% | 2.9% | 4.2% | . | . | 1.3%
COc1ccc(OCc2cc(-c3ccc(Cl)cc3)no2)cc1 | -4.8% | -13.7% | 2.9% | 0.9% | -1.8% | -0.7%
Cc1ccc(-c2cc(C(=O)N3CCCc4ccccc43)no2)cc1 | 3.16µM* | 4.26µM* | ? | ? | 0.9% | ?
O=C(CSc1nc2ccccc2n1Cc1cccc(Cl)c1)N1CCN(c2ccc(F)cc2)CC1 | . | -1.9% | . | ? | . | .
Cc1ccc2oc(-c3cc(NC(=O)c4ncn[nH]4)ccc3O)nc2c1 | 2.1% | 2.69µM* | -0.3% | . | . | -3.4%
Cc1cc(CN2CCCC(C(=O)Nc3ccc(-c4nc5ccccc5[nH]4)cc3)C2)n[nH]1 (stereo not given) | ? | 15.1µM* | 19.0% | . | . | ?
O=S(=O)(c1ccccc1)N1c2cc(Cl)ccc2Oc2nc3ccccc3nc21 | 16.9% | 13.5µM* | 5.1% | ? | 2.2% | 7.0%
Cc1cccc(C)c1NC(=O)CSc1ncc2c(n1)-c1ccc(Cl)cc1N(Cc1ccccc1)S2(=O)=O | . | -1.2% | . | . | . | .
CC(NC(=O)c1sc2ccccc2c1Cl)C1CCCO1 (stereo not given) | ? | 9.53µM* | ? | 11.2µM* | -1.2% | ?
O=C(O)CSc1cc(C(=O)c2cc(F)ccc2O)cn2c(=O)c3c(-c4ccccc4)csc3nc12 | -2.6% | 26.9µM* | -5.6% | . | . | -0.3%
Cc1[nH]c(=O)[nH]c(=O)c1S(=O)(=O)Nc1cccc([N+](=O)[O-])c1C | -0.9% | 1.9% | -0.5% | . | . | -2.8%
O=C(NCc1ccccc1)c1cccc(COc2ccccc2Cl)c1 | 1.78µM* | 15.1µM* | ? | 12.6µM* | 2.3% | 1.78µM*
O=C(CSc1ncccc1-c1nc2ccccc2[nH]1)NCc1ccco1 | 26.1% | 23.9µM* | ? | -13.2% | -11.5% | 20.1%
O=C(O)c1cc(N/N=C/c2c[nH]c3ccccc23)ccc1Cl | 1.58µM* | 6.75µM* | ? | . | . | 2µM*
Cc1ccc(/C=C/C(=O)NN2CCN(C)CC2)cc1 | 10.7% | -2.3% | 7.8% | . | . | 8.5%
COc1ccccc1CNC(=O)Cn1c(=O)oc2cc(S(=O)(=O)N3CCC(C)CC3)ccc21 | . | -16.4% | . | -63.5% | . | .
O=S(=O)(c1ccccc1)N1CCC[C@@]2(CCN(c3ccncc3)C2)C1 | . | . | . | -23.1% | -2.2% | .
COc1cc(/C=C2/NC(=O)N(c3cccc(Cl)c3)C2=O)ccc1O | -3.5% | 6.7% | 8.4% | . | -4.9% | -12.7%
O=C(Nc1ccc2oc(-c3ccncc3)nc2c1)c1ccc2c(c1)OCCO2 | 2.0% | 1.69µM* | 5.6% | . | . | 2.5%
Cc1ccc(NC(=O)CSc2nc3ccccc3c3nc(CCn4c(C)nc5ccccc54)nn23)cc1F | . | -0.1% | . | . | . | .
CCCCc1nnc(SCc2cc(=O)c3cc(F)ccc3[nH]2)n1C | . | -0.3% | . | . | . | .
CC1=NN(c2ccc(C)cc2)C(=O)/C1=C\C=C\c1ccccc1 | 1.2% | ? | -7.7% | -37.5% | -7.5% | 0.5%
SMILES | Rab9 prom act | FLuc modulator | ELG1 genotoxic | SMN2 splice enh | KinaseGlo FLuc | NPC1 promoter act
CCOc1ccc(-c2nnc(N(CC)C(=O)C3CCC3)s2)cc1 | 5.3% | 7.57µM* | ? | 15.0% | 1.3% | 2.3%
COC(=O)CSc1ncccc1-c1nc2ccccc2[nH]1 | -0.6% | 13.5µM* | ? | 11.2% | -3.4% | 15.3%
COc1ccc2cnn(-c3ccc(C)cc3)c(=O)c2c1OC | ? | 23.9µM* | 14.6µM* | 27.1% | -3.1% | ?
Cc1cc(C(=O)OCC(=O)N2CCC(c3ccccc3)=N2)ccc1[N+](=O)[O-] | 0.9% | 12.8% | 3.4% | . | . | -2.2%
CCc1cc(C(=O)Nc2c(C)nn(Cc3ccc(C)cc3)c2C)no1 | . | 0.4% | . | -20.6% | . | .
COCCNC(=S)N/N=C(\C)c1ccccc1O | -0.1% | 16.9µM* | 4.7% | 28.8% | 2.6% | 24.9%
CCOC(=O)Cc1csc(NC(=O)/C=C/c2ccc(Cl)cc2)n1 | -7.6% | 2.39µM* | -6.9% | . | . | -6.0%
O=C(Cn1ncc(N2CCCC2)c(Cl)c1=O)c1ccc(Cl)cc1 | 1.41µM* | 21.3µM* | ? | 12.6µM* | 3.6% | 2.51µM*
O=C(Cc1c[nH]c2ccccc12)Nc1ccc(N2CCOCC2)cc1 | 1.8% | -14.1% | 4.4% | 9.7% | -5.3% | 4.8%
Cc1ccc(NC(=O)CCCn2c(=O)c3cccn3c3ccccc32)c(C)c1 | . | -17.8% | . | . | . | .
CCCC(NC(=S)NCC1CCCO1)C12CC3CC(CC(C3)C1)C2 (stereo not given) | -5.1% | -5.5% | -11.4% | . | . | -9.5%
CCOc1ccc(NC(=O)NNC(=O)C(C)Oc2ccccc2OC)cc1 (stereo not given) | -1.9% | 0.7% | 0.0% | . | . | -0.1%
CC(=O)c1cccc(NC(=O)c2sc3nc4c(cc3c2N)CCCC4)c1 | . | 0.536µM* | . | 16.9% | . | .
O=C(/C=C/c1ccccc1Cl)NC1CCCCC1 | 3.55µM* | 10.7µM* | ? | . | . | 2.82µM*
CCOC(=O)N/N=C/C=C/c1ccccc1 | ? | ? | ? | 11.2µM* | -2.5% | ?
Brc1ccc(-c2csc(N3CCC(c4ccccc4)C3)n2)cc1 (stereo not given) | ? | 6.01µM* | 7.6% | -33.3% | 3.0% | ?
COc1ccc(/C=N/n2cnnc2SCCO)cc1OC | -3.2% | ? | 15.2% | 13.0% | -5.3% | 4.2%
COc1ccc(C(=O)COc2ccc(F)cc2)c(O)c1 | ? | 13.5µM* | ? | . | . | 3.16µM*
CCOc1ccccc1C(=O)Nc1nc2c(s1)CC(C)CC2 (stereo not given) | . | 2.69µM* | . | . | . | .
Cc1nc(NC(=O)c2oc3ccccc3c2C)sc1C(=O)N(C)C | 2.82µM* | 10.7µM* | ? | 10µM* | -11.1% | ?
O=C(Nc1cscc1S(=O)(=O)c1ccccc1)c1ccccc1Cl | -4.7% | -3.0% | 1.1% | . | . | -4.0%
O=C(CSC1=Nc2ccccc2N=C(c2ccc(F)cc2)C1)Nc1cc(F)ccc1F | . | 3.0% | . | . | . | .
Cc1nn2c(=O)cc(COC(=O)c3ccc(NC(=O)COc4ccccc4F)cc3)nc2s1 | . | 0.7% | . | . | . | .
COc1ccc2c(c1)c(=O)oc1c(C)c(OC(C)C(=O)NCC3CCC(C(=O)O)CC3)ccc12 (stereo not given) | 4.9% | 15.1µM* | 9.1% | . | . | 7.8%

Bioassay records (PubChem BioAssay)
